The source made the active and inactive calls. Rule for the calls: active = hit-call score of the fitted dose curve at least 0.9, where 1 is the maximum; inactive = score below 0.9.
System: not listed separately
Experiment: ATG_CRE_CIS: Attagene CIS-FACTORIAL HepG2 Assay for human cAMP Responsive Element (CRE) binding protein 3 (AID 2282926)
Conditions: HepG2 CRE cis-reporter, Attagene multiplexed mRNA; actives raise or lower the signal
Outline: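 Transfected HepG2 were treated for 24 hours, then RNA was extracted and reporter cDNA amplified with sequence-specific primers. Labelled fragments were separated by capillary electrophoresis, and the CRE signal was fitted bidirectionally with DMSO as baseline.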
With `CCOP(=S)(OCC)SCSc1cc(Cl)ccc1Cl` the outcome was “inactive”.
For `O=[N+]([O-])c1cccc2ccccc12`, the outcome was “inactive”.
For `Cc1cc(Cl)ccc1OC(C)C(=O)O` (centres undefined), the outcome was “inactive”.
For `CCCCOP(=O)(CCCC)OCCCC`, the outcome was “inactive”.

Target: CCAAT/enhancer-binding protein beta (Homo sapiens) (UniProt P17676)
Sequence (P17676 whole entry, looked up): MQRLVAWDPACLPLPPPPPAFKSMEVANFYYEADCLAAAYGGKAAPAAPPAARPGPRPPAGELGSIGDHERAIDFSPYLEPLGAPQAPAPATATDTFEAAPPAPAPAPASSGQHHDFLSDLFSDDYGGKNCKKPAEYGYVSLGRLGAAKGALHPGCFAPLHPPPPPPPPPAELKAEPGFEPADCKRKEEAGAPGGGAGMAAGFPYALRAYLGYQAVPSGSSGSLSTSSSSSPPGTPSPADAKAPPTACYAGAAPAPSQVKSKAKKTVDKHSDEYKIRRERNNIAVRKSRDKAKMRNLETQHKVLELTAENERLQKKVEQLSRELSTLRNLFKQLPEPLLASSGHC
Experiment: ATG_C_EBP_CIS: Attagene CIS-FACTORIAL HepG2 Assay for human CCAAT/Enhancer Binding Protein (C/EBP) beta (AID 2282927)
Conditions: HepG2 Attagene cis-factorial transcription factor reporter; actives raise or lower the signal
Outline: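 Endogenous transcription factor activity in human liver HepG2 cells is inferred from induction of a CEBPB-linked reporter mRNA. Exposure lasts 24 h; activity is fitted in both directions relative to DMSO.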
For `CC(C)[C@H](C(=O)OC(C#N)c1cccc(Oc2ccccc2)c1)c1ccc(OC(F)F)cc1` (some centres undefined), the outcome was “inactive”.
For `N#CS`, the outcome was “inactive”.
With `CCOc1cc(C=O)ccc1O` the outcome was “inactive”.
For `CCOP(=S)(OCC)Oc1ccc(Cl)cc1Cl`, the outcome was “inactive”.
For `C=CCOC(N)=O`, the outcome was “inactive”.
With `Cc1ccccc1OP(=O)(Oc1ccccc1)Oc1ccccc1` the outcome was “inactive”.
In the case of `CC1(C)COP(Oc2ccccc2)OC1`, the outcome was “inactive”.
With `O=NN1CCCCCC1` the outcome was “inactive”.
For `CCCCC(CC)COC(=O)Cl` (centres undefined), the outcome was “inactive”.
For `CCOP(=S)(OCC)SCSc1cc(Cl)ccc1Cl`, the outcome was “inactive”.
In the case of `O=S(=O)(C(Cl)(Cl)Cl)C(Cl)(Cl)Cl`, the outcome was “inactive”.
With `Nc1ccc(N)cc1` the outcome was “inactive”.
In the case of `Nc1ncn[nH]1`, the outcome was “inactive”.
With `CCOC(=O)c1ccccc1S(=O)(=O)NC(=O)Nc1nc(Cl)cc(OC)n1` the outcome was “inactive”.
For `O=c1[nH]c(=O)n(Cl)c(=O)n1Cl`, the outcome was “inactive”.
For `CCCCN(CCCCO)N=O`, the outcome was “inactive”.
In the case of `O=C(CBr)c1ccc(O)cc1`, the outcome was “inactive”.
For `CC(=O)C(F)(F)C(F)(F)F`, the outcome was “inactive”.
In the case of `C=CCN=C=S`, the outcome was “inactive”.
In the case of `O=[N+]([O-])c1cccc2ccccc12`, the outcome was “inactive”.
For `CCCCOC(C)=O`, the outcome was “inactive”.
With `Cc1cc(Cl)ccc1OC(C)C(=O)O` (centres undefined) the outcome was “inactive”.
In the case of `Cc1cc(Cl)ccc1OCCCC(=O)O`, the outcome was “inactive”.
In the case of `N#CCC#N`, the outcome was “inactive”.
In the case of `COP(=S)(OC)Oc1cc(Cl)c(I)cc1Cl`, the AC50 was 27.9 µM (active).
With `COC(=O)c1cc(Oc2ccc(Cl)cc2Cl)ccc1[N+](=O)[O-]` the outcome was “inactive”.
In the case of `C#CCOC(=O)/C=C(C)/C=C/CC(C)CCCC(C)C` (centres undefined), the outcome was “inactive”.
With `Cc1ccc(CCl)cc1` the outcome was “inactive”.
With `NNCCO` the outcome was “inactive”.
In the case of `CCOP(=O)(OCC)SCCSCC`, the outcome was “inactive”.
For `O=S1OC[C@@H]2[C@H](CO1)[C@]1(Cl)C(Cl)=C(Cl)[C@@]2(Cl)C1(Cl)Cl` (some centres undefined), the outcome was “inactive”.
In the case of `CC(C)(c1ccccc1)c1cc(-n2nc3ccccc3n2)c(O)c(C(C)(C)c2ccccc2)c1`, the outcome was “inactive”.
In the case of `c1csc(-c2ccc(-c3cccs3)s2)c1`, the outcome was “inactive”.
With `CCOP(=S)(OCC)OP(=S)(OCC)OCC` the outcome was “inactive”.
For `Clc1cnc(Oc2ccc(Oc3ncc(Cl)cc3Cl)cc2)c(Cl)c1`, the outcome was “inactive”.
With `OC(Cc1ccccc1Cl)(Cn1[nH]cnc1=S)C1(Cl)CC1` (centres undefined) the outcome was “inactive”.
For `CCCCOP(=O)(CCCC)OCCCC`, the outcome was “inactive”.
For `CCC(C)(C#N)N=NC(C)(C#N)CC` (centres undefined), the outcome was “inactive”.
With `CCN(CC)C(=O)C(Cl)=C(C)OP(=O)(OC)OC` the outcome was “inactive”.
With `CCCCC(CC)C(=O)Cl` (centres undefined) the outcome was “inactive”.

From PubChem BioAssay (EPA / NIEHS)
